Bioassay records as filed in PubChem.
GLP-1R inv ag = GLP-1 receptor (human) inverse agonism; Potency, µM (highest dose often 38.3 µM), usual class: inhibitors; 1.6% of 410,000 active; P43220; HEK293 GLP-1R CRE-luciferase, luminescence, 24 h; GLP-1R form is constitutively active; also: nearly all actives have a fitted effect of over 55% in size
Target sequence (P43220 whole entry, looked up): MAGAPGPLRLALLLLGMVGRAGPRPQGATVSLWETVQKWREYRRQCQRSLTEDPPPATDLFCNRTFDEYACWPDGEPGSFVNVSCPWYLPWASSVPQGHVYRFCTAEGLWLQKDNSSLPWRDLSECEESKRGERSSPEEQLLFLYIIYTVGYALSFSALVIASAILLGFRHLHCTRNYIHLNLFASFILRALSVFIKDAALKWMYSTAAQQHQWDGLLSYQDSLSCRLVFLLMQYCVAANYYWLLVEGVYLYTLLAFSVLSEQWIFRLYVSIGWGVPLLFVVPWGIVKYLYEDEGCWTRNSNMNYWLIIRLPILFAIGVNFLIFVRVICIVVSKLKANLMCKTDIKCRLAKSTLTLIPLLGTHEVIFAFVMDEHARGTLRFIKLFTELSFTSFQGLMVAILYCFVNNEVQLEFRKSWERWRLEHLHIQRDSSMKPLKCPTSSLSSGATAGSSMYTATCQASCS
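HEK293 cells stably co-expressing constitutively active GLP-1R and a cAMP-responsive luciferase reporter were seeded in DMEM with 10% Nu serum, given compounds after 12 h, and incubated 24 h at 37 deg C. Luminescence was then read.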
GLP1R cytotox = cytotoxicity counter-screen for GLP-1 receptor inverse agonists | HEK293 cAMP-luciferase reporter cells, luminescence, 24 h | Potency, µM (series often up to 38.3 µM), hits mostly inhibitors | 0.13% of 410,000 active;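 also: loss of luciferase light is scored as toxicity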
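Here, cytotoxicity is scored as loss of luminescence. The MLSMR collection was tested on cells seeded in medium containing 10% Nu serum, with a 24 hr compound exposure preceded by 12 hours of culture.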
ClpP mod = qHTS Assay for Activators of ClpP. purified B. subtilis ClpP, FRET peptide cleavage, 20 min. AID 651965, 2013. 1.9% of 340,000 active. Potency, µM (top dose mostly 57.5 µM). ATP-dependent Clp protease proteolytic subunit (Bacillus subtilis (strain 168)), P80244; active = well fitted falling curve with a large enough effect; inconclusive = small, poorly fitted or top-dose-only effect; inactive = no such curve, though single readings can be large or run the other way; also: the source files actives as falling curves though it sought activators and does not explain the sign; nearly all actives have a fitted effect of over 65% in size
Target sequence (P80244 whole entry, looked up): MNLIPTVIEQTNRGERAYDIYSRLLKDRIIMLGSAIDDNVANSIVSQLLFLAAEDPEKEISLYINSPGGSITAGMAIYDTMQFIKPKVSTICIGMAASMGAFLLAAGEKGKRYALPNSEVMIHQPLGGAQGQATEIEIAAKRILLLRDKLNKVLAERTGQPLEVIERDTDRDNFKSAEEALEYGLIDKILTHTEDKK
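ClpP 10 microg/mL final, pH 8 Tris/KCl buffer with BSA, glycerol, Tween-20; compound pinned in; FRET-FV substrate; RT 20 min; Ex320/Em430; ΔFRET vs ADEP 5.8 microM, DMSO, no enzyme.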
GLP-1R agonist = agonists of human GLP-1 receptor | P43220 | HEK293 GLP-1R CRE-luciferase, luminescence, 4-6 h; cells express a hypersensitive GLP-1R form | Potency, µM (highest dose often 45.6 µM), actives largely listed as activators | 0.007% of 380,000 active | AID 624172
Large screens that a line does not name were inactive; ! = a repeat was not active. This is a sample that favours compounds with a hit; in the whole collection about 3.2% have one here. Unless noted, calls follow the shape of the dose curve; as a rule, active = well fitted curve in the direction sought with a large enough effect; inconclusive = small, poorly fitted or top-dose-only effect, or another doubt; inactive = no such curve, though single readings can be large; an effect the other way counts as inactive or inconclusive.

O=C(Nc1ccccc1Cl)C1CCCN(c2ncnc3c2nc2n3CCCCC2)C1 (stereo not drawn)	GLP-1R inv ag 3.2µM (no result: ClpP mod)
CC(C)c1cc(=O)oc2c3c4c(cc12)CCCN4CCC3	ClpP mod 28.2µM, GLP-1R agonist inconclusive
COc1ccc(OC)c(-c2noc(N3CCN(c4ccc(Cl)cc4)CC3)n2)c1	none
CC1CC(C)(C)NC(=S)N1CCCC(=O)Nc1ccc(Br)cc1 (stereo not drawn)	GLP-1R inv ag 10µM, GLP1R cytotox 11µM
O=C(NNc1ccc([N+](=O)[O-])cc1)Nc1ccccc1	none
Cc1cccc(NC(=O)c2ccc(Cl)c(S(=O)(=O)N3CCc4ccccc43)c2)n1	GLP-1R inv ag 11.2µM
O=C(N/N=C/c1c[nH]c2ccc(Br)cc12)c1ccn(Cc2ccc(Cl)cc2Cl)n1	GLP-1R inv ag 11µM, ClpP mod inconclusive
Cc1c(C(=O)OC(C)C)sc(NC(=O)C2c3ccccc3Oc3ccccc32)c1C(=O)OC(C)C	GLP-1R inv ag 8.9µM, ClpP mod inconclusive (no result: GLP-1R agonist)
O=C(NCc1ccc2c(c1)OCO2)c1c[nH]c2ccc(S(=O)(=O)N3CCOCC3)cc2c1=O	ClpP mod inconclusive
Cc1cccc(-c2noc(CN(C(=O)C34CC5CC(CC(C5)C3)C4)C(C)C)n2)c1	ClpP mod 32µM
O=C(Nc1nonc1-c1ccc(Cl)cc1)c1ccccc1F	none (no result: GLP-1R agonist)
CCN1CCN(c2ncc3c(n2)CCN(Cc2ccc(Br)s2)C3)CC1	GLP-1R inv ag 3.2µM (no result: GLP-1R agonist)
COc1ccc(-c2csc(C(C)(O)c3cccc(OC)c3)n2)cc1 (stereo not drawn)	GLP-1R inv ag 10µM
O=C(CN1C(=O)NC2(CCc3ccccc32)C1=O)Nc1cccc(Cl)c1 (stereo not drawn)	GLP-1R inv ag 11µM
CCN(CCC#N)c1ccc(/C=C/c2ccnc3ccccc23)cc1	none (no result: GLP-1R inv ag, GLP1R cytotox, GLP-1R agonist)
Cc1cccc(Cn2c(C(=O)OC(C)C)cc3c2ccn3C)c1	GLP-1R inv ag 5µM
N#Cc1nc(-c2ccc(OCc3ccccc3)cc2)oc1N1CCC(C(N)=O)CC1	ClpP mod 3.55µM!
Cc1ccc(NC(=O)Cn2cnc3c(oc4ccccc43)c2=O)cc1Cl	none (no result: GLP-1R agonist)
CC(C)Oc1ccc(C(=O)Nc2nc3ccccc3[nH]2)cc1	GLP-1R inv ag 1.12µM (no result: ClpP mod)
COc1ccc(-c2nnc(N(C)C(=O)c3ccno3)s2)cc1	ClpP mod 22µM
CCc1ccc2[nH]c(=O)c(CN(CCN(CC)CC)C(=O)NC3CCCCC3)cc2c1	GLP-1R inv ag 10µM, GLP1R cytotox inconclusive, ClpP mod inconclusive
CCOC(=O)c1cc2c3ccccc3n(CC)c2nc1N	ClpP mod 16µM
CC(=O)N(CCc1ccccc1C)Cc1cc2cc3c(cc2[nH]c1=O)OCO3	ClpP mod 28µM
CCn1c2ccccc2c2cc(CN3CCN(Cc4ccc(Br)cc4)CC3)ccc21	GLP-1R inv ag inconclusive, ClpP mod inconclusive (no result: GLP-1R agonist)
Clc1cccc(N/N=C/c2ccc(N3CCOCC3)s2)c1	GLP-1R inv ag 2.8µM, GLP1R cytotox inconclusive
Cc1cccc(NC(=O)CSc2nnc(NC(=O)Nc3ccccc3)s2)c1C	none (no result: GLP-1R agonist)
Cc1cccc(NC(=O)c2cc([N+](=O)[O-])ccc2Cl)c1O	GLP-1R inv ag inconclusive (no result: ClpP mod)
CCC(C)Sc1ccc(-c2nc3cnccn3c2NC2CCCCC2)cc1 (stereo not drawn)	GLP-1R inv ag inconclusive
CC(C)c1ccc(OCC(O)CN2CCN(c3ccccc3)CC2)cc1 (stereo not drawn)	GLP-1R inv ag 10µM, GLP1R cytotox inconclusive
COc1ccc(-c2cc(C)no2)cc1S(=O)(=O)N1CCN(c2ccccn2)CC1	ClpP mod inconclusive
N#Cc1ccc(NC(=O)c2cc(-c3cccc(Cl)c3)on2)cc1	none (no result: GLP-1R agonist)
Cc1ccc2oc(C(=O)Nc3cccc(-c4nc5ccccc5s4)c3)c(C)c2c1	ClpP mod inconclusive (no result: GLP-1R agonist)
COc1ccc(CN2CCN(c3cc(C)nc4c5c(C)cc(C)nc5nn34)CC2)cc1F	ClpP mod 11.2µM
O=C(Nc1ccccc1)c1ccccc1N=Cc1ccccc1O	ClpP mod 35µM
COc1ccccc1/C=C/C(=O)Nc1nc2n(n1)C(c1ccc(F)cc1)C=C(c1ccccc1)N2 (stereo not drawn)	none (no result: GLP-1R agonist)
CC(C(=O)NCc1ccccc1)N1C(=O)C2CC=C(Cl)CC2C1=O (stereo not drawn)	ClpP mod 28.2µM
COC(CNC(=O)c1c[nH]c2ccc(S(=O)(=O)N3CCC4(CC3)OCCO4)cc2c1=O)OC	ClpP mod 22µM
N#CC(OC(=O)c1ccccc1)c1ccccc1 (stereo not drawn)	none
CCOC(=O)c1snc2c(=O)[nH]cnc12	ClpP mod 28µM
O=C(c1ccc2c(c1)OCO2)N1CCC2(CC1)Oc1ccc(F)cc1C(=O)C21CC(c2ccc(Cl)cc2)=NO1 (stereo not drawn)	none
COc1ccc(Nc2cc3n(c(=O)n2)CCc2cc(OC)c(OC)cc2-3)cc1	GLP-1R agonist inconclusive
CCCC(C)NC(=O)c1ccc(C2SCC(=O)N2Cc2ccco2)cc1 (stereo not drawn)	ClpP mod 32µM
O=C(Nc1ccncc1)c1ccc(NS(=O)(=O)c2cccc(F)c2)cc1	ClpP mod 32µM
COc1ccc(Cl)cc1S(=O)(=O)N1CCN(C(=O)c2cc(-c3ccc(Br)cc3)n[nH]2)CC1	GLP-1R inv ag 10µM (no result: GLP-1R agonist)
Cc1nn2c(N3CCCC3)cc(C(C)C)nc2c1-c1ccccc1	ClpP mod 35.5µM
Cc1ccc(Cl)cc1-n1c(=O)c2sc3ccccc3c2n(Cc2ccccc2)c1=O	ClpP mod inconclusive
Cc1nn2c(N3CCN(C4CCCC4)CC3)cc(C(C)(C)C)nc2c1-c1ccccc1	none
Cc1ccc(-n2nnc(-c3nccs3)n2)cc1	GLP-1R inv ag 2.8µM
Cc1ccc(NC(=O)CCS(=O)(=O)c2ccc(Br)s2)c(Br)c1	none (no result: GLP-1R agonist)
CCOc1cc2[nH]c(=O)n(CCCC(=O)NCc3ccco3)c(=O)c2cc1OCC	ClpP mod 25µM
CCCCOc1c(Cl)cc(C(=O)N(Cc2ccc(C)o2)C2CCS(=O)(=O)C2)cc1Cl (stereo not drawn)	GLP-1R inv ag inconclusive (no result: GLP-1R agonist)
CCN(CC)C(=O)CSc1nc2nc(C)cc(C)c2c(=O)[nH]1	ClpP mod 25µM
CCOc1ccccc1NC(=O)C1(S(=O)(=O)c2ccc(Cl)cc2)CC1	GLP-1R inv ag 7.08µM (no result: ClpP mod)
CCNc1nc(C#N)nc(N2CCOCC2)n1	none (no result: GLP-1R inv ag, GLP1R cytotox, GLP-1R agonist)
O=C1O[C@H]2[C@@H](OC(O)[C@@H]2O)[C@H]1O (stereo partly drawn)	none (no result: GLP-1R inv ag, GLP1R cytotox, ClpP mod)
O=C(N/N=C/c1ccccc1OC(=O)c1ccc2c(c1)OCO2)c1cccc(F)c1	GLP-1R inv ag 10µM, GLP1R cytotox inconclusive
NC(N)=N/N=C/c1ccc(OCc2ccccc2Cl)cc1	GLP-1R inv ag 11µM, GLP1R cytotox inconclusive
O=C(Nc1ccc2c(c1)N(S(=O)(=O)c1cccs1)CCC2)c1c(F)cccc1F	GLP-1R inv ag inconclusive, ClpP mod 11µM
CCOC(=O)c1nc2ccccc2c(=O)[nH]1	none (no result: ClpP mod)
